Inconclusive results are not listed. Calls of active or inactive are those of the source. Calls follow the shape of the dose curve; as a rule, active = well fitted curve in the direction sought with a large enough effect; inconclusive = small, poorly fitted or top-dose-only effect, or another doubt; inactive = no such curve, though single readings can be large; an effect the other way counts as inactive or inconclusive.

The target of experiment [1] is Single-stranded DNA cytosine deaminase (Homo sapiens) (UniProt Q9GZX7). The experiment can be described thus: Validation qHTS assay for inhibitors of Activation Induced Cytidine Deaminase (AID): AID signal (AID 1347429). The procedure, abridged: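 Compounds (final up to 114 uM) preincubated with AID plus UDG; 250 nM DJC20/DJC23 substrate mix (4x stock) added, 4 hr at room temperature, then NaOH, 30 min. Read 1 fluorescence at 540 nm excitation, 590 nm emission.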
Chain of Single-stranded DNA cytosine deaminase (Homo sapiens) (Q9GZX7 whole entry, looked up): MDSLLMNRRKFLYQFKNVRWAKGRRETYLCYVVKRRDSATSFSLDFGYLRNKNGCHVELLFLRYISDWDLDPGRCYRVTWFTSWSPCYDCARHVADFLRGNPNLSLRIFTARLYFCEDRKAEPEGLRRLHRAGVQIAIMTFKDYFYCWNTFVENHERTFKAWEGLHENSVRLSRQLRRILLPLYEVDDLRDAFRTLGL
(In general: Quantitative high-throughput screening tests each substance at several concentrations.)

The nature of experiment [2]: Primary qHTS for inhibitors of La Crosse Virus (LACV) - induced cell death in SH-SY5Y cells (AID 1508616).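 Also: top concentration of the series differs between compounds; higher means more rescue of cells from virus-induced death.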 The procedure, abridged: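 Rescue of virus-induced death was read as ATPLite luminescence after 6 days at 37C, scaled between DMSO wells with LACV and without virus. Cells were SH-SY5Y, 6000/well, infected at 0.01 MOI after compound addition.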
A further experiment has as its target Papain (Carica papaya) (UniProt P00784). The experiment is described as follows: Primary qHTS assay for inhibitors of the protease papain (AID 1645873).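 Also: papain turnover of Z-FR-AMC read as the AMC fluorescence gain over 10 min.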 Also: potency is read from the fitted curve at half-maximal effect.
Experiment [3] is described as follows: Primary qHTS for small molecule stabilizers of the endoplasmic reticulum resident proteome: Secreted ER Calcium Modulated Protein (SERCaMP) assay (AID 1508630). The procedure, abridged: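 The SH-SY5Y reporter protocol was run at 3 concentrations up to 38.3 uM (primary) or 11 concentrations (follow-up): 16 h compound, 100 nM thapsigargin for 4 h, then extracellular luciferase luminescence.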

In experiment [4] the target is Calcium and integrin-binding protein 1 (Homo sapiens) (UniProt Q99828). The experiment is described as follows: Validation qHTS for Identification of Calcium Integrin Binding protein 1 (CIB1) Competitor (AID 1508618). The procedure, abridged: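 CIB1-GST (1 uM final) incubated 15 min at room temperature with compounds (up to 114 uM), then FITC-labelled alphaIIb peptide (100 nM) added. FP read (Ex 480/Em 540) after 15 min, pH 7.4 buffer containing 5 mM CaCl2.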
Chain of Calcium and integrin-binding protein 1 (Homo sapiens) (Q99828 whole entry, looked up): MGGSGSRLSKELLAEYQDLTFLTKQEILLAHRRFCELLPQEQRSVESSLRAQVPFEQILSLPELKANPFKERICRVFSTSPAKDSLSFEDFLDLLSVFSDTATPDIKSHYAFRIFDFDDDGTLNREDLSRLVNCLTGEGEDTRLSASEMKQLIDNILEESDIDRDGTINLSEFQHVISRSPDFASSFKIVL

Chain of Papain (Carica papaya) (P00784 whole entry, looked up): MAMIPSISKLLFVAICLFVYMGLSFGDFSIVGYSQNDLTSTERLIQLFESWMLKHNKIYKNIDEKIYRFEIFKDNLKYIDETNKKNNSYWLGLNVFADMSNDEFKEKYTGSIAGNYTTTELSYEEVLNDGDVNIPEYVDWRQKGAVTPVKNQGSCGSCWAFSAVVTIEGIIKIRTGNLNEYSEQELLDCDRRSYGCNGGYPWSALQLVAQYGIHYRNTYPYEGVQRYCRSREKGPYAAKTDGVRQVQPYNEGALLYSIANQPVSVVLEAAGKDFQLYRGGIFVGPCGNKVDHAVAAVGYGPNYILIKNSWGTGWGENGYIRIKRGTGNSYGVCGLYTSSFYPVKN

On to `Brc1c(Br)c(Br)c2[nH]cnc2c1Br`, for which the Potency result (in experiment [1]; in experiment [2]; with Papain (Carica papaya)) was “inactive” in each case.

For `C=CCn1c(=O)c2c(nc(-c3ccc(S(=O)(=O)O)cc3)n2C)n(C)c1=O`, the Potency entry in experiment [1], in experiment [2] and in experiment [3] was “inactive” throughout. Further, the Potency with Papain (Carica papaya) was 25.1 µM (active).

For `CN1CCC2(CCN3CCc4c(oc5ccccc45)C3C2)N(C)C1=O` (stereo not drawn), the Potency result (in experiment [1]; in experiment [2]; in experiment [3]; with Papain (Carica papaya)) was “inactive” in each case.

Turning to `NC(=O)c1cc[n+](CC2=C(C(=O)O)N3C(=O)[C@@H](NC(=O)[C@@H](c4ccccc4)S(=O)(=O)[O-])[C@H]3SC2)cc1`, the Potency result (in experiment [1]; in experiment [2]; in experiment [3]; with Papain (Carica papaya)) was “inactive” in each case.

With `O=C(O)c1ccccc1Nc1cccc(OCc2ccc3ccccc3n2)c1`, the Potency result (in experiment [1]; in experiment [2]; in experiment [3]; with Papain (Carica papaya)) was “inactive” each time.

With `O=c1onc2n1-c1cc(Br)ccc1OC2`, the Potency entry (in experiment [1]; in experiment [2]; in experiment [3]; with Papain (Carica papaya)) was “inactive” each time.

On to `CC(=O)C(C)=O`, for which the Potency entry (in experiment [1]; in experiment [2]; in the experiment with Papain (Carica papaya)) was “inactive” each time.

Take `CSc1nc(N)c2ncn([C@@H]3O[C@H](COP(=O)(O)OP(=O)(O)O)C(O)[C@H]3O)c2n1` (stereo partly drawn): the Potency entry (in experiment [1]; in experiment [2]; in experiment [3]; in the experiment with Papain (Carica papaya)) was “inactive” in each case.

Turning to `Cc1nc2n(c(=O)c1CCN1CCC(c3noc4cc(F)ccc34)CC1)CCCC2O` (stereo not drawn), the Potency result (in experiment [1]; in experiment [2]; in experiment [3]; with Papain (Carica papaya)) was “inactive” in each case.

`NC1C=CC=C(C(=O)O)C1` (stereo not drawn): the Potency entry (in experiment [1]; in experiment [2]; in experiment [3]; with Papain (Carica papaya)) was “inactive” in each case.

As for `Cc1cc(Cn2cnc3c2C[C@@H](C(=O)O)N(C(=O)C(c2ccccc2)c2ccccc2)C3)ccc1N`, the Potency entry (in experiment [1]; in experiment [2]; in experiment [3]; with Papain (Carica papaya)) was “inactive” throughout.

As to `CC(=O)NCCc1c[nH]c2ccc(O)cc12`, the Potency entry (in experiment [1]; in experiment [2]; in experiment [3]; with Papain (Carica papaya)) was “inactive” each time.

Turning to `C=CCNc1ncnc2ccc(Br)cc12`, the Potency entry (in experiment [1]; in experiment [2]; with Papain (Carica papaya)) was “inactive” in each case.

In the case of `Nc1ccc(CCNc2ncnc3c2ncn3C2OC(CO)C(O)C2O)cc1` (stereo not drawn), the Potency result (in experiment [1]; in experiment [2]; in experiment [3]; in the experiment with Papain (Carica papaya)) was “inactive” throughout.

Regarding `O=[N+]([O-])c1cccc2c(Br)[nH]nc12`, the Potency result (in experiment [1]; in experiment [2]; in experiment [3]; with Papain (Carica papaya)) was “inactive” in each case.

In the case of `O=c1[nH]c2ccccc2c2ccccc12`, the Potency entry (in experiment [1]; in experiment [2]; with Papain (Carica papaya)) was “inactive” each time.

Take `Cc1cccc(C2CN(C)CCc3c2cc(O)c(O)c3Cl)c1` (stereo not drawn): the Potency result (in experiment [1]; in experiment [2]; with Papain (Carica papaya)) was “inactive” in each case.

For the compound `N[C@@H](CCCC(=O)O)C(=O)O`, the Potency result (in experiment [1]; in experiment [2]; in experiment [3]; with Papain (Carica papaya)) was “inactive” in each case.

Consider `Oc1cc(O)c2c(c1)O[C@H](c1ccc(O)c(O)c1)[C@@H](O)C2`, for which the Potency entry (in experiment [1]; in experiment [2]; in experiment [3]; with Papain (Carica papaya)) was “inactive” throughout.

`Nc1ncnc2c1nc(Sc1ccc(Cl)cc1)n2[C@H]1OC2COP(=O)(O)O[C@@H]2C1O` (stereo partly drawn): the Potency entry (in experiment [1]; in experiment [2]; in experiment [3]; with Papain (Carica papaya)) was “inactive” in each case.

`CCCn1c(=O)c2[nH]c(-c3ccc(S(=O)(=O)O)cc3)nc2n(CCC)c1=O`: the Potency entry in experiment [1], in experiment [2] and in experiment [3] was “inactive” each time. Also, the Potency with Papain (Carica papaya) is 25.1 µM (active).

`Nc1ncnc2c1nc(Br)n2C1OC2COP(=O)(O)O[C@@H]2C1O` (stereo partly drawn): the Potency result (in experiment [1]; in experiment [2]; in experiment [3]; with Papain (Carica papaya)) was “inactive” in each case.

With `C[C@@]1(C2CCCC2)Cc2cc(OCC(=O)O)c(Cl)c(Cl)c2C1=O`, the Potency entry (in experiment [1]; in experiment [2]; in the experiment with Papain (Carica papaya)) was “inactive” each time.

Regarding `CCCCCCCCCC(=O)NC(CN1CCOCC1)[C@H](O)c1ccccc1` (stereo partly drawn), the Potency result (in experiment [1]; in experiment [2]; with Papain (Carica papaya)) was “inactive” each time.

Take `Cc1ccc([N+](=O)[O-])cc1S(=O)(=O)N(C)C`: the Potency entry (in experiment [1]; in experiment [2]; in experiment [3]; with Papain (Carica papaya)) was “inactive” each time.

As to `C=C1C(=O)O[C@@H]2[C@H]3O[C@]3(C)CCC=C(C)CC[C@@H]12`, the Potency result (in experiment [1]; in experiment [2]; in experiment [3]; with Papain (Carica papaya)) was “inactive” throughout.

For the compound `N=S(=O)(O)Cc1noc2ccccc12`, the Potency entry (in experiment [1]; in experiment [2]; in experiment [3]; with Papain (Carica papaya)) was “inactive” each time.

As to `C=C1C[C@@]23CC[C@H]4[C@@](C)(CCC[C@@]4(C)C(=O)OC4OC(CO)C(O)C(O)C4O)[C@@H]2CC[C@]1(OC1OC(CO)C(O)C(O)C1OC1OC(CO)C(O)C(O)C1O)C3` (stereo partly drawn), the Potency entry (in experiment [1]; in experiment [2]; with Papain (Carica papaya)) was “inactive” in each case.

`Nc1ncnc2c1ncn2C1CCCO1` (stereo not drawn): the Potency entry (in experiment [1]; in experiment [2]; in experiment [3]; in the experiment with Papain (Carica papaya)) was “inactive” throughout.

As to `CC(=O)N[C@@H](Cc1c[nH]c2ccccc12)C(=O)OCc1cc(C(F)(F)F)cc(C(F)(F)F)c1`, the Potency entry (in experiment [1]; in experiment [2]; in the experiment with Papain (Carica papaya)) was “inactive” each time.

Turning to `N#C/C(=C\c1ccc(O)c(O)c1)C(=O)NCCc1ccccc1`, the Potency entry (in experiment [1]; in experiment [2]; in the experiment with Papain (Carica papaya)) was “inactive” throughout.

As to `C[C@H](O)C(=O)C1=Nc2c(nc(N)[nH]c2=O)NC1`, the Potency entry in experiment [1], in experiment [2] and in experiment [3] was “inactive” each time. Also, the Potency in the experiment with Papain (Carica papaya) was 28.2 µM (active).

For `COc1ccc(-c2cc3ncc(C)n3c(Nc3ncccc3C(N)=O)n2)cc1OC`, the Potency entry in experiment [1] and in experiment [4] was “inactive” in each case.

As for `[N-]=[N+]=Nc1ccc(C(=O)CSC[C@H](NC(=O)CC[C@H](N)C(=O)O)C(=O)NCC(=O)O)cc1`, the Potency entry in experiment [2], in experiment [4] and in experiment [3] was “inactive” throughout.

(Values after PubChem BioAssay (NCATS).)
